Screening results from PubChem BioAssay.
Shown are actives, neighbours in structure and some others; about 31% of the full set was active somewhere.
CYP2C9 act = increases human cytochrome P450 2C9 activity. P11712. recombinant CYP2C9, luciferin-H conversion, luminescence; hits give high values; factor 1 = untreated enzyme, 0 = blocked. hit rate 1.4% among 96,000. activation factor at 5 µM;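 active = activation factor of 2 or more for CYP2C9 at a 5 µM dose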
CYP2C19 act = activators of human cytochrome P450 2C19 | recombinant CYP2C19, luciferin-H EGE luminescence; hits give high values; 0 = fully inhibited enzyme, 1 = untreated enzyme | activation factor at 5 µM | 96,000 tested, under 10 active | AID 1025;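 active = activation factor of at least 2 at 5 µM in the primary screen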
Target sequence (P33261 whole entry, looked up): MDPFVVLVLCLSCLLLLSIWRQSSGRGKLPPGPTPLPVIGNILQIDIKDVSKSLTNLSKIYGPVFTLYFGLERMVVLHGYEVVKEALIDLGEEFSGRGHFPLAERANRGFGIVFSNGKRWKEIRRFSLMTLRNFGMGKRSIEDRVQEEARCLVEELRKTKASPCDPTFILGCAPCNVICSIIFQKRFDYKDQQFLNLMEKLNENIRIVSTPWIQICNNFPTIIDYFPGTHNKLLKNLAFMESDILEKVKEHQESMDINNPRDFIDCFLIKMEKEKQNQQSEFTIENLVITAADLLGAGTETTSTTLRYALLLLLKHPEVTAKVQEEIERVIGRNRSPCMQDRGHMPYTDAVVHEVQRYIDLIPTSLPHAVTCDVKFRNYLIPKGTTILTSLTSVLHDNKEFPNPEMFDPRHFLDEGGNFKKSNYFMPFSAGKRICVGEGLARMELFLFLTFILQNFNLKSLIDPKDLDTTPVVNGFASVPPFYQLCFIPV
CYP2C19 inhib = blocks human cytochrome P450 2C19; P33261; AID 778; hit rate 21% among 96,000; CYP2C19 Supersomes, luciferin-H EGE luminescence, 30 min; inhibition, % at 5 µM;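 active = CYP2C19 inhibition above a set limit at 5 µM in the primary screen, cut at about 50% in these data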
CYP2C9 inh = inhibitors of human CYP2C9; P11712; CYP2C9 Supersomes, luciferin-H conversion, luminescence; inhibition, % at 5 µM; hit rate 20% among 96,000; AID 777;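 active = blocking of liver enzyme CYP2C9 beyond about 50% at 5 µM, limit read from the data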
Numbers stand for hits; n = inactive.

SMILES	CYP2C9 act	CYP2C19 act	CYP2C19 inhib	CYP2C9 inh
COc1ccc(S(=O)(=O)n2nc(-c3ccc(Cl)cc3)cc2N)cc1OC	n	n	83	80
COc1cc(OC)nc(NC(=O)CSc2nc3ccccc3o2)n1	n	n	86	n
CCOc1ncccc1C(=O)OCc1ccc(C(=O)OC)o1	n	n	n	n
O=S(=O)(c1ccc2ccccc2c1)N1CCCCC1	2.5	n	n	n
O=C(CSc1nccc(=O)[nH]1)Nc1ccc(F)c(Cl)c1	n	n	n	n
CN(C)/C=c1\sc2c(C#N)cc(C(=O)c3ccc(Br)cc3)n2c1=O	n	n	n	n
Cc1nn(-c2ccccc2)c2c1C1(C(=O)N3c4c(cccc41)C(C)CC3(C)C)C(C#N)=C(N)O2 (stereo unspecified)	n	n	75.8	97.1
COC(=O)CN(Cc1ccccc1)S(=O)(=O)c1ccc(OC)c(OC)c1	n	n	57	n
COc1cccc(N2CCCn3c2nc2c3c(=O)n(CCN3CCOCC3)c(=O)n2C)c1	n	n	n	n
O=C(O)c1cccc(CSc2ncccn2)c1	n	n	n	n
COc1cccc2c1OC[C@@H](CO)[C@H]2N(C)C(=O)Nc1ccccc1	n	n	n	n
COc1ccccc1N(CC(=O)Nc1cccnc1)S(C)(=O)=O	n	n	68	n
COc1cccc(C(=O)NCC2CCCO2)c1 (stereo unspecified)	n	n	n	n
COc1ccc(OC)c(NC(=O)C2=C(C)Nc3ncnn3C2c2cccs2)c1 (stereo unspecified)	n	n	n	n
S=c1[nH]nc(-c2ccc3ccccc3n2)o1	n	n	n	53
CC(C)(C)n1nnnc1C(c1ccncc1)N1CCCCCC1 (stereo unspecified)	n	n	83.1	73.4
Cc1cc(C)n2nc(SC3CCCCN(C(=O)c4ccc(F)cc4)C3=O)nc2n1 (stereo unspecified)	n	n	n	n
COc1ccccc1NC(=O)CSc1nnc(C2CCCCC2)n1C	n	n	65	n
CCSC1=NC2(CCCCC2)Nc2sc3c(c21)CCCC3	n	n	62.7	74.5
NC1=NC(c2ccc(F)cc2)n2c(nc3ccccc32)N1 (stereo unspecified)	n	n	67	n
CCCCn1c(SCC(=O)N2CCOCC2)nnc1-c1cccs1	n	n	n	62
CC12C=CC3(CN(Cc4ccccc4)C(=O)C3C1C(=O)NC1CC1)O2 (stereo unspecified)	n	n	n	n
COc1ccc(OC)c(-c2cc(C(=O)N3CCc4ccccc4C3)no2)c1	n	n	n	n
CCC(C(=O)Nc1cccc(C(F)(F)F)c1)c1ccccc1 (stereo unspecified)	n	n	56	71
CC1(c2ccc(Cl)cc2Cl)OCC(Cn2ccnc2)O1 (stereo unspecified)	n	n	98.7	83.4
SMILES	CYP2C9 act	CYP2C19 act	CYP2C19 inhib	CYP2C9 inh
CCCn1c(SCC(=O)Nc2ccc(OC)cc2)nnc1-c1ccncc1	n	n	n	n
CCCCOC(=O)C1=C(C)Nc2ncnn2C1c1cc(OC)ccc1OC (stereo unspecified)	n	n	n	58
CCOC(=O)C1CCCN(c2ccc(NC(=O)c3snc4c(=O)[nH]cnc34)cc2)C1 (stereo unspecified)	n	n	n	n
CSc1ccccc1NC(=O)Nc1ccc(F)c(Cl)c1	n	n	n	n
CC(C)[C@@H]1NC(=O)N(c2ccc(Oc3ccccc3)cc2)C1=O	n	n	n	n
Cc1c(C(=O)N2CCOCC2)[nH]c2c1C(=O)CC(c1ccc(Cl)cc1)C2 (stereo unspecified)	n	n	n	66.1
COCCn1c(SCc2c(F)cccc2Cl)nc2c1c(=O)[nH]c(=O)n2C	n	n	n	n
CCCCNC(=O)COC(=O)CCC(=O)c1ccc(F)cc1	n	n	n	n
CC(=O)Nc1ccc(S(=O)(=O)NC2(C(F)(F)F)N=C(c3ccccc3)NC2=O)cc1 (stereo unspecified)	n	n	n	n
CCCNC(=O)COC(=O)c1[nH]c(C)c(C(=O)OCC)c1C	n	n	n	64
O=C(COc1ncnc2ccccc12)NCc1ccc2c(c1)OCO2	n	n	n	n
CCOc1ccc(-c2nn(-c3ccccc3)cc2/C=C2\SC(N)=NC2=O)cc1C	n	n	n	n
Nc1nc(-c2cccnc2)nn1C(=O)c1ccco1	n	n	n	n
CCCCC(=O)Nc1nc(C)c(-c2csc(Nc3cc(Cl)ccc3OC)n2)s1	n	n	n	n
CON(c1nc(N(C)C)nc(N(C)C)n1)S(=O)(=O)c1ccccc1Cl	n	n	n	n
Cc1csc(NC(=O)c2cc3c(s2)CCCCC3)n1	n	n	n	n
CN(C)c1ccc(C(=S)N2CCCCCC2)cc1	n	n	53	n
COc1ccc2c(c1)CCc1sc(NC(=O)c3ccco3)nc1-2	n	n	93.9	98.8
CCOC(=O)c1sc(N)nc1C(C)C	n	n	52	n
COc1ccc(/C=N/NC(=O)c2cc(C)on2)c2ccccc12	n	n	n	n
COCCn1c(SCC(=O)Nc2cc(C)on2)nnc1-c1c[nH]c2ccccc12	n	n	55	75
CCOc1ccc(-c2nc(CSCC(=O)N3CCN(C(=O)c4ccco4)CC3)c(C)o2)cc1	n	n	n	80
CCN(CC)C(=O)CSc1nnc(CNc2ccc(F)cc2)o1	n	n	n	n
COCCn1c(C)c(C(=O)O)sc1=S	n	n	n	n
Fc1ccccc1NC(=S)NCCc1ccccc1	n	n	79.6	n
SMILES	CYP2C9 act	CYP2C19 act	CYP2C19 inhib	CYP2C9 inh
CC(=O)Nc1cccc(NC(=O)c2cc3ccccc3o2)c1	n	n	n	n
O=C(NC1CCCC1)c1ccc2nc(-c3ccco3)c(-c3ccco3)nc2c1	n	n	n	59
Cc1ccc(-c2nc(C#N)c(NCCc3ccccn3)o2)cc1	n	n	n	n
O=C(c1cc(S(=O)(=O)N2CCOCC2)ccc1F)N1CCN(Cc2ccccc2)CC1	n	n	75	n
CCn1c(SCC(=O)Nc2nonc2C)nnc1-c1ccco1	n	n	86	n
Cc1csc(SCC(=O)c2cc(C)n(Cc3cccs3)c2C)n1	n	n	83.6	50.1
CN1C2C=C3C(C#N)=C(N)C(C#N)(C#N)[C@@H](c4ccc(Cl)cc4)[C@@H]3C1CC2 (stereo partly specified)	n	n	n	n
CCc1nc(N)c(C#N)c(-c2ccc(F)cc2)c1C	n	n	n	n
Cc1cccc(Cl)c1OCCCCn1ccnc1	n	n	100	96
COc1ccc(C(=O)NCc2ccccc2OC)c(OC)c1	2.6	n	55.6	n
O=C(CSc1nc2cc3ccccc3cc2[nH]1)Nc1ccc(F)cc1	n	n	n	69
Cc1ccc2c(c1)C(CCN)C(=O)N2Cc1ccccc1 (stereo unspecified)	n	n	n	n
Cc1cc(C)nc(SCc2nnc(SCC(=O)NCc3ccco3)n2-c2ccccc2)n1	n	n	n	59.8
COc1ccc(S(=O)(=O)C(C#N)c2nc3ccccc3nc2N2CCCC(C)C2)cc1 (stereo unspecified)	n	n	86.3	93.3
CCCn1c(=O)c(C(=O)NCc2ccncc2)c(O)c2ccccc21	n	n	68	80
Nc1nnc(SCC(=O)NCc2ccc3c(c2)OCO3)s1	n	n	n	n
